# Test results published in PubChem BioAssay (NCI).
# About 79,000 compounds went through this panel and 15% of them were active in at least one assay; those are over-represented in the sample as a whole. Unmarked numbers belong to inactive results. The source made the active and inactive calls. Cut-off read from the data, not from the text of the source: active = growth inhibition above about 70%; inactive = the rest.
# Legend:
# [1] = NCI Yeast Anticancer Drug Screen. Data for the rad50 strain (AID 155);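 note: 0% = growth of vehicle-only cultures of the same strain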; details: S. cerevisiae rad50 strain growth inhibition, stronger effect = higher value
# Outline: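 Relative growth inhibition (compound vs vehicle) was measured in yeast with a defined repair-gene alteration.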
# [2] = NCI Yeast Anticancer Drug Screen. Data for the mec2-1 strain (AID 157); details: S. cerevisiae mec2-1 strain, stronger effect = higher value
# Outline: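 Vehicle-treated cultures served as reference for growth inhibition of compound-exposed mec2-1 yeast.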
# [3] = NCI Yeast Anticancer Drug Screen. Data for the sgs1 mgt1 strain (AID 161);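 note: 0% = growth of cultures given vehicle only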; details: S. cerevisiae sgs1 mgt1 strain, stronger effect = higher value
# Outline: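 Inhibition of yeast growth, normalised to vehicle-treated controls, is reported for a strain bearing genetic alterations in DNA damage repair.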
# [4] = NCI Yeast Anticancer Drug Screen. Data for the cln2 rad14 strain (AID 165);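 note: 0% = growth equal to vehicle treated cultures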; details: S. cerevisiae cln2 rad14 strain, stronger effect = higher value
# Outline: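 Each compound was tested on cln2 rad14 yeast. Inhibition of growth was calculated against vehicle-exposed controls.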
# [5] = NCI Yeast Anticancer Drug Screen. Data for the bub3 strain (AID 167); details: S. cerevisiae bub3 mutant strain, stronger effect = higher value
# Outline: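 Screening used yeast with an engineered genetic alteration affecting cell cycle control. Compound-exposed cultures were compared with vehicle cultures, and reduced growth was taken as inhibition.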
# [6] = NCI Yeast Anticancer Drug Screen. Data for the mlh1 rad18 strain (AID 175); details: S. cerevisiae mlh1 rad18 strain growth inhibition, stronger effect = higher value
# Outline: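 Vehicle-treated cultures served as the reference for growth inhibition in a yeast strain carrying DNA damage repair alterations exposed to each compound.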
# [7] = at 5.0 µM (retest, dose inferred, filed as 0.5)
# [8] = at 50.0 µM (retest, dose inferred, filed as 5.0)
Compound,"growth inhibition [1, 7]","growth inhibition [1, 8]",growth inhibition ([1]; at 50.0 µM),"growth inhibition [2, 7]","growth inhibition [2, 8]",growth inhibition ([2]; at 50.0 µM),"growth inhibition [3, 7]","growth inhibition [3, 8]",growth inhibition ([3]; at 50.0 µM),"growth inhibition [4, 7]","growth inhibition [4, 8]",growth inhibition ([4]; at 50.0 µM),"growth inhibition [5, 7]","growth inhibition [5, 8]",growth inhibition ([5]; at 50.0 µM),"growth inhibition [6, 7]","growth inhibition [6, 8]",growth inhibition ([6]; at 50.0 µM)
Nc1nc(-c2ccccc2)cc(-c2ccccc2O)n1,7%,-1%,40.8%,0%,15%,20.5%,12%,19%,62.6%,13%,9%,69.2%,9%,23%,26.1%,8%,11%,67.7%
Cc1cc2c(c(C(N)=O)c1C)-c1cccc(F)c1C2=O,4%,47%,77.4% (active),4%,20%,7.15%,20%,20%,37.6%,-1%,14%,75.5% (active),2%,32%,16%,1%,32%,90.5% (active)
Oc1cc(O)c2c(c1)OC(c1ccc(O)c(O)c1)C(OC1(c3cc(O)c(O)c(O)c3)Oc3cc(O)cc(O)c3C(O)C1O)C2 (configuration not stated),-4%,17%,-3.85%,-5%,-27%,-18.2%,-14%,6%,-15.9%,-31%,4%,-9.25%,8%,-4%,-33.5%,-5%,12%,42.5%
O=C(Sc1ccccc1)C1OC12CCCCC2 (configuration not stated),-160%,-116%,50.5%,-48%,-44%,31.2%,-68%,-47%,63.8%,-62%,-75%,-8.05%,-65%,-57%,8.8%,-122%,-90%,50.1%
O=C(Nc1ccc(C(F)(F)F)cc1[N+](=O)[O-])C(=O)C(C(=O)c1ccc2ccccc2c1)C1OC(=O)c2ccccc21 (configuration not stated),26%,26%,2.05%,10%,10%,4.85%,8%,8%,13.9%,15%,15%,-28.6%,9%,9%,22.7%,10%,10%,10.2%
CCN(CC)CCC(=O)/C=C/c1ccc(Cl)c(Cl)c1,10%,97% (active),90% (active),0%,99% (active),93.1% (active),16%,56%,92% (active),14%,97% (active),90.4% (active),10%,98% (active),91.4% (active),37%,98% (active),89.3% (active)
CN(Cc1cc(C(C)(C)C)cc(Br)c1O)Cc1cc(C(C)(C)C)cc(Br)c1O,2%,24%,72% (active),-2%,91% (active),86.2% (active),-9%,64%,58.8%,-11%,87% (active),89.5% (active),-11%,71% (active),81.3% (active),-8%,84% (active),61.1%
CCCCCCCCCCCCCCCC(=O)N1CCOCC1,-4%,94% (active),31.4%,-5%,97% (active),31.8%,-4%,98% (active),-13.7%,1%,62%,-64.8%,-8%,98% (active),21.2%,17%,93% (active),28.1%
CCCCc1c2c(nc3c1CCC/C3=C\c1ccccc1)C(=O)C(CN(C)C)CC2 (configuration not stated),16%,96% (active),86.3% (active),10%,97% (active),89.1% (active),29%,97% (active),86.5% (active),11%,96% (active),86.8% (active),13%,95% (active),84.5% (active),11%,96% (active),84.5% (active)
CC(=O)Oc1c([N+](=O)[O-])cc(-c2ccccc2)cc1[N+](=O)[O-],18%,99% (active),78.2% (active),20%,100% (active),56.1%,21%,99% (active),66.3%,9%,99% (active),47.5%,21%,99% (active),62.1%,6%,99% (active),84.6% (active)
CO/N=C/c1cc(NC(=S)c2ccoc2C)ccc1Cl,4%,0%,93.2% (active),-16%,-17%,94.2% (active),20%,6%,93.7% (active),-26%,10%,92.2% (active),9%,34%,92.2% (active),-23%,-14%,91.2% (active)
CS(=O)(=O)Nc1ccc(Nc2c3ccccc3nc3ccccc23)cc1,13%,25%,91.8% (active),-7%,-11%,25.6%,6%,20%,14.3%,-14%,-3%,18.9%,10%,-2%,37.9%,1%,13%,35.1%
CC(C)c1ccc(C(C)C)c(O)c1O,13%,72% (active),82% (active),24%,73% (active),87.3% (active),22%,79% (active),88% (active),21%,63%,53.2%,7%,67%,87.2% (active),7%,94% (active),69.8%
CC(=O)NC1C(=O)CC(c2ccccc2)N(C)C1c1ccccc1 (configuration not stated),2%,2%,7.55%,2%,6%,6.55%,-2%,1%,25.3%,4%,0%,36.1%,2%,3%,18%,1%,-7%,31.7%
COc1cc(C)cc(C(=O)OCc2ccccc2)c1C1=C(Cl)C(=O)C(Cl)=CC1=O,16%,16%,85.5% (active),12%,12%,83.9% (active),5%,5%,87.5% (active),10%,10%,82% (active),-16%,-16%,80.5% (active),4%,4%,74.5% (active)
COc1ccc2cc3c4cc(OC)c(OC)cc4ccn3c2c1,3%,65%,33.1%,-1%,58%,15.3%,16%,81% (active),62.4%,5%,71% (active),80% (active),-1%,84% (active),24.2%,12%,88% (active),91.5% (active)
COc1ccc(-c2n[nH]c(C(F)(F)F)c2N=NN(C)C)cc1OC,97% (active),98% (active),98.9% (active),99% (active),99% (active),99.5% (active),99% (active),99% (active),99.4% (active),99% (active),99% (active),99.4% (active),99% (active),99% (active),99.4% (active),99% (active),99% (active),99.6% (active)
CC(C)(C)OC(=O)c1ccc(NCC2=C(Br)C(=O)C=CC2=O)cc1,18%,98% (active),89.8% (active),12%,99% (active),94% (active),15%,97% (active),83.4% (active),5%,94% (active),89.1% (active),0%,96% (active),80.8% (active),14%,99% (active),89.5% (active)
CN(CN(C)N=Nc1ccc(Cl)cc1)CN(C)N=Nc1ccc(Cl)cc1,-14%,9%,-3.1%,3%,-8%,-1.75%,-24%,4%,4.7%,-6%,-2%,19.9%,0%,4%,-0.7%,-12%,3%,9.7%
